According to PubChem BioAssay (Tox21):
Records with an inconclusive call do not appear. The source made the active and inactive calls. Unless noted, calls come from the whole dose curve; as a rule, active = well fitted curve in the direction sought with a large enough effect in the repeat runs; inconclusive = weak or mixed curves; inactive = no such curve, though single readings can be large; an effect the other way counts as inactive or inconclusive.

Legend:
[1] = A CellTox Green Cytotoxicity Assay to monitor cytotoxicity in HEK293 cells - 8 hour (AID 1224884); note: nearly all actives have a fitted effect of over 35% in size; note: potency is the fitted concentration of half-maximal effect
Outline: (§1)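 HEK293 cells, 600/well, were preincubated 5 hours and then exposed to compounds at 37 C for up to 40 hours. A cell-impermeant cyanine dye staining dead-cell DNA was read by fluorescence at 0, 8, 16, 24, 32 and 40 h time points.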

[2] = qHTS RealTime-Glo MT Cell Viability Assay in HepG2 cells - 16 hour (AID 1224885); note: nearly all actives have a fitted effect of over 50% in size; note: potency is the fitted concentration of half-maximal effect
Outline: (§2)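 Real-time, nonlytic viability: 600 HepG2 cells/well mixed with NanoLuc enzyme plus prosubstrate; 5 h settle, compound (DMSO) added by pintool; luminescence monitored over 40 h at 37 C.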

[3] = qHTS RealTime-Glo MT Cell Viability Assay in HEK293 cells - 24 hour (AID 1224886); note: nearly all actives have a fitted effect of over 50% in size; note: potency is the fitted concentration of half-maximal effect
Outline: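 Cells + reagent dispensed (600 cells/well, HEK293) → 5 h at 37 C/5% CO2 → 23 nL compound in DMSO pinned → 40 h at 37 C → luminescence read at 0, 8, 16, 24, 32, 40 h.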

[4] = qHTS RealTime-Glo MT Cell Viability Assay in HEK293 cells - 8 hour (AID 1224887); note: nearly all actives have a fitted effect of over 50% in size; note: potency is the fitted concentration of half-maximal effect
Outline: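 600 cells/well were plated with the nonlytic NanoLuc/prosubstrate reagent, pre-incubated 5 h, then given 23 nL of compound in DMSO. Incubation at 37 C for 40 h, with luminescence from viable-cell-reduced substrate read repeatedly from 0 h.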

[5] = qHTS RealTime-Glo MT Cell Viability Assay in HepG2 cells - 0 hour (AID 1224889); note: nearly all actives have a fitted effect of over 50% in size; note: potency is the fitted concentration of half-maximal effect
Outline: as §2

[6] = A CellTox Green Cytotoxicity Assay to monitor cytotoxicity in HepG2 cells - 8 hour (AID 1224890); note: nearly all actives have a fitted effect of over 45% in size; note: potency is the fitted concentration of half-maximal effect
Outline: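 HepG2 cells, 600/well, preincubated 5 h with CellTox Green dye, then exposed to Tox21 compounds in DMSO at 37 C for up to 40 h. Dead-cell DNA fluorescence read at the indicated time point.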

[7] = qHTS assay to identify small molecule antagonists of the estrogen receptor alpha (ER-alpha) signaling pathway using the BG1 cell line in the presence of 0.1 nM 17-beta-estradiol - cell viability counter screen (AID 1259241); note: nearly all actives have a fitted effect of over 40% in size; note: potency is the fitted concentration of half-maximal effect
Outline: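 Measures cytotoxicity alongside the ER-alpha antagonist readout: VM7Luc4E2 cells, charcoal-stripped serum, 0.1 nM 17beta-estradiol final, 22 hr compound incubation at 37C, CellTiter-Fluor fluorescence.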

[8] = qHTS assay to identify small molecule antagonists of the androgen receptor (AR) signaling pathway using the MDA cell line in the presence of 0.5 nM R1881 - cell viability counter screen (AID 1259242); note: nearly all actives have a fitted effect of over 45% in size; note: potency is the fitted concentration of half-maximal effect
Outline: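 MDA-kb2 cells (MMTV-luciferase, AR/GR responsive) were treated with compounds plus 0.5 nM R1881 (final) for 16 hr at 37C, 0% CO2. Viability was then read in the same wells as live-cell protease fluorescence (CellTiter-Fluor, 30 min).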

[9] = target: Androgen receptor (Homo sapiens) (UniProt P10275); assay: qHTS assay to identify small molecule antagonists of the androgen receptor (AR) signaling pathway using the MDA cell line in the presence of 0.5 nM R1881 (AID 1259243); note: nearly all actives have a fitted effect of over 50% in size; note: potency is the fitted concentration of half-maximal effect
Sequence of Androgen receptor (Homo sapiens) (P10275 whole entry, looked up): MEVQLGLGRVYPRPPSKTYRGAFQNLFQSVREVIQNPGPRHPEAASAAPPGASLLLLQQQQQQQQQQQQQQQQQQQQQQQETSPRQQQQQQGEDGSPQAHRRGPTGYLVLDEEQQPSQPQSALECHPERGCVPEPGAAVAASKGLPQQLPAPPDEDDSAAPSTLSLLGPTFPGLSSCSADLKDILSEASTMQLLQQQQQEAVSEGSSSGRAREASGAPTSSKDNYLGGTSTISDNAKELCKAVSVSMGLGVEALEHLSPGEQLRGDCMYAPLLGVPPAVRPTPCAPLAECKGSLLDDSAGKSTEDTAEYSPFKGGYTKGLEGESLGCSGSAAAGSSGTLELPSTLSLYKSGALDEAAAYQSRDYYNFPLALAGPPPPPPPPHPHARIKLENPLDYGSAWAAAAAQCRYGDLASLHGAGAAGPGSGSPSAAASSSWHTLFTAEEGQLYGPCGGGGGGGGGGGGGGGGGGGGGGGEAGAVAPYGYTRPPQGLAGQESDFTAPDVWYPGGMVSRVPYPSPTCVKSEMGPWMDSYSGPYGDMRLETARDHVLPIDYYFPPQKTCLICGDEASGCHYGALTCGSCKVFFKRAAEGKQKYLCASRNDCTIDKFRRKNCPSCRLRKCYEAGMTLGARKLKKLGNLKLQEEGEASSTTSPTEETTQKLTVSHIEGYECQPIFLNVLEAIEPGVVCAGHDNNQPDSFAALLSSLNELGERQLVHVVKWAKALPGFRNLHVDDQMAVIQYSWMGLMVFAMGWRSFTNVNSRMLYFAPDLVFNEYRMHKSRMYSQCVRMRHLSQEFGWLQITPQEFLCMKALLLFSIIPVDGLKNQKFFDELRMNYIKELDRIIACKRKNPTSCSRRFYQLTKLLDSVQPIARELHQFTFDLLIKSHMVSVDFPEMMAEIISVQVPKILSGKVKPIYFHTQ
Outline: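 MDA-kb2 cells (MMTV-luciferase, responsive to AR and GR) at 3,000/well, rested 5 h at 37C, 0% CO2, then given compounds plus 0.5 nM R1881 (final) for 16 hr. Luciferase read with ONE-Glo after 30 min at room temperature.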

[10] = target: Estrogen receptor (Homo sapiens) (UniProt P03372); assay: qHTS assay to identify small molecule antagonists of the estrogen receptor alpha (ER-alpha) signaling pathway using the BG1 cell line in the presence of 0.1 nM 17-beta-estradiol (AID 1259244); note: nearly all actives have a fitted effect of over 50% in size; note: potency is the fitted concentration of half-maximal effect
Sequence of Estrogen receptor (Homo sapiens) (P03372 whole entry, looked up): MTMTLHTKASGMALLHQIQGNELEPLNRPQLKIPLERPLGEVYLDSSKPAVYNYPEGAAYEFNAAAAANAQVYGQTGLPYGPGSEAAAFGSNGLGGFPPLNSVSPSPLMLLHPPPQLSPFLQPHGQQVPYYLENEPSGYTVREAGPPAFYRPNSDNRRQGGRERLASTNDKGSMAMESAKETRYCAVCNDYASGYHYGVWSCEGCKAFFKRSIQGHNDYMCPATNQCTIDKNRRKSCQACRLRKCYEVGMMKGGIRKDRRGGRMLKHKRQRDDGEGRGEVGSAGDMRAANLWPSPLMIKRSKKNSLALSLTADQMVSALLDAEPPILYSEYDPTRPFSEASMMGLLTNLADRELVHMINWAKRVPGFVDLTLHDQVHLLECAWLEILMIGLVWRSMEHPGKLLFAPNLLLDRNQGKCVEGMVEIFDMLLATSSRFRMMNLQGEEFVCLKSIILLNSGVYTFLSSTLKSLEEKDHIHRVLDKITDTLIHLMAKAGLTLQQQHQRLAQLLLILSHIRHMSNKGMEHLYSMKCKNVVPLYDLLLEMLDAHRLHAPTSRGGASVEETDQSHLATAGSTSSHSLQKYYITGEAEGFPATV
Outline: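 VM7Luc4E2 cells (endogenous full-length ER-alpha, 4×ERE-luciferase), kept 5 days in phenol red-free, charcoal-stripped FBS medium; 4,000 cells/well. Compounds added with 0.1 nM (final) 17beta-estradiol, 22 hr at 37C; luminescence read with ONE-Glo after 30 min.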

[11] = qHTS assay to identify small molecule agonists of the sonic hedgehog signaling (Shh) pathway - cell viability counter screen (AID 1259366); note: nearly all actives have a fitted effect of over 50% in size; note: potency is the fitted concentration of half-maximal effect
Outline: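 After a 4hr attachment at 37C, NIH/3T3 cells bearing an integrated Gli1-driven luciferase reporter were dosed with compounds. Treatment lasted 24hr, with the final hour including CellTiter-Fluor for a fluorescence viability measurement.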

[12] = qHTS assay to identify small molecule antagonists of the sonic hedgehog signaling (Shh) pathway - cell viability counter screen (AID 1259367); note: nearly all actives have a fitted effect of over 55% in size; note: potency is the fitted concentration of half-maximal effect
Outline: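 Seed 3T3 Gli1-Luc cells at 2,000 per well; incubate 4 hr; add compound in DMSO, then conditioned medium; incubate at 37C with 5% CO2; add CellTiter-Fluor after 23 hr; read fluorescence 1 hr later.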

[13] = qHTS assay to identify small molecule agonists of the sonic hedgehog signaling (Shh) pathway (AID 1259368; calls by dose curve;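 note: NIH/3T3-derived 3T3Gli1-Luc cells carrying a stable Gli1-driven firefly luciferase reporter; series mostly up to about 92 µM; nearly all actives have a fitted effect of over 15% in size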)
Outline: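 NIH/3T3-derived 3T3Gli1-Luc cells with stably integrated Gli1-driven firefly luciferase, 2,000 cells/well, compounds added after 4 hr. Incubated 24 hr at 37C, 5% CO2; luminescence read after 30 min with luciferase reagent at room temperature.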

[14] = qHTS assay to identify small molecule antagonists of the sonic hedgehog signaling (Shh) pathway (AID 1259369; calls by dose curve; note: nearly all actives have a fitted effect of over 45% in size; note: potency is the fitted concentration of half-maximal effect)
Outline: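 NIH/3T3-derived Gli1-Luc reporter cells plated 4 h, dosed with compound, then stimulated with conditioned medium for 24 h at 37 C. Firefly luciferase luminescence read after 30 min with detection reagent at room temperature.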

[15] = target: Estrogen receptor beta (Homo sapiens) (UniProt Q92731); assay: qHTS assay to identify small molecule agonists of the estrogen receptor beta (ER-beta) signaling pathway (AID 1259377; active = well fitted activation curve with a large enough effect in the signal ratio in the repeat runs, not every such curve was filed as active; the % refers to the signal ratio)
Sequence of Estrogen receptor beta (Homo sapiens) (Q92731 whole entry, looked up): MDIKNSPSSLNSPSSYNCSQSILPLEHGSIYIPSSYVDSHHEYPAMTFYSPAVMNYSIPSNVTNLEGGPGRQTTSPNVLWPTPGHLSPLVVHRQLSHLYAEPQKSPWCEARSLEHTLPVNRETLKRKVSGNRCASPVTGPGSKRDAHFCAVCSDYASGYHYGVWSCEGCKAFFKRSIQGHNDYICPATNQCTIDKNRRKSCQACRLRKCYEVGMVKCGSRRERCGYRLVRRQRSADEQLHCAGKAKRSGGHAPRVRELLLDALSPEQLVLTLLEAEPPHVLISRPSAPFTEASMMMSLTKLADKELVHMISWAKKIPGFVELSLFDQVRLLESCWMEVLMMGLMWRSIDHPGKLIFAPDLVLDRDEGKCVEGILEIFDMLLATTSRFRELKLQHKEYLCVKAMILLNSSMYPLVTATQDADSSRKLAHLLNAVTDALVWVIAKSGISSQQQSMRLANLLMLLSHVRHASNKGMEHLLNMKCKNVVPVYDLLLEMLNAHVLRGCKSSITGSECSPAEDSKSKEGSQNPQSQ
Outline: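 In HEK293T cells bearing a UAS-beta-lactamase reporter under ER-beta control, DMSO-delivered compounds were incubated for 16 hr at 37C. Activity was detected as fluorescence 2 hours after LiveBLAzer B/G FRET substrate addition.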

[16] = target: Estrogen receptor beta (Homo sapiens) (UniProt Q92731); assay: qHTS assay to identify small molecule antagonists of the estrogen receptor beta (ER-beta) signaling pathway (AID 1259378; active = well fitted inhibition curve with a large enough effect in the signal ratio in the repeat runs, not every such curve was filed as active; the % refers to the signal ratio; note: potency is the fitted concentration of half-maximal effect)
Outline: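 ER-beta-UAS-bla HEK293T cells in 2% charcoal-stripped FBS medium treated with compound plus 1nM final 17-beta-estradiol for 16 hr at 37C. Beta-lactamase reporter read by FRET substrate fluorescence after 2 hours at room temperature.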

[17] = A CellTox Green Cytotoxicity Assay to monitor cytotoxicity in HEK293 cells - 16 hour (AID 1224888); note: nearly all actives have a fitted effect of over 35% in size; note: potency is the fitted concentration of half-maximal effect
Outline: as §1

[18] = qHTS assay to identify small molecule HDAC inhibitors (AID 1259364); note: top concentration of the series differs between compounds; nearly all actives have a fitted effect of over 45% in size
Outline: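 Wild-type HCT-116 cells, plated overnight at 37 C, exposed to compounds 2 hr at 37 C; luminogenic HDAC-Glo substrate then added 30 min at room temperature. Luminescence reports relative endogenous class I/II HDAC activity.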

[19] = qHTS assay to identify small molecule HDAC inhibitors - cell viability counter screen (AID 1259365)
Outline: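 Following a 2hr exposure of overnight-plated wild-type HCT-116 cells to DMSO-delivered compounds, CellTiter-Glo was added and luminescence recorded after 30min at room temperature.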

Measured: Potency

O=C1C=CC(=O)N1c1cccc(N2C(=O)C=CC2=O)c1
active: [2] 15.5 µM | [3] 11 µM | [4] 19.5 µM | [6] 17.4 µM | [7] 68.6 µM | [8] 61.1 µM | [9] 61.1 µM | [10] 61.1 µM | [11] 8.63 µM | [12] 7.7 µM | [14] 1.72 µM | [16] 61.1 µM
inactive: [1] | [5] | [13] | [15]

C/C(=C\c1ccc(C(=O)O)cc1)c1ccc2c(c1)C(C)(C)CCC2(C)C
inactive: [1] | [2] | [3] | [4] | [17] | [5] | [6] | [7] | [8] | [18] | [19] | [11] | [12] | [13] | [14]

Cc1ccc(S(=O)(=O)C(I)I)cc1
inactive: [18] | [19] | [13]
active: [1] 49 µM | [2] 11 µM | [3] 12.3 µM | [4] 24.5 µM | [17] 43.6 µM | [5] 12.3 µM | [7] 77 µM | [8] 48.6 µM | [9] 15.4 µM | [10] 13.7 µM | [11] 6.11 µM | [12] 7.7 µM | [14] 1.22 µM

NC(=O)c1ccccc1Cl
inactive: [1] | [2] | [3] | [4] | [17] | [5] | [6] | [7] | [8] | [10] | [19] | [11] | [12] | [13] | [14] | [15] | [16]

CN1CCN(C)CC1
inactive: [1] | [2] | [3] | [4] | [5] | [6] | [7] | [8] | [9] | [10] | [18] | [19] | [11] | [12] | [13] | [15]

CN[C@H]1CC[C@@H](c2ccc(Cl)c(Cl)c2)c2ccc(S(N)(=O)=O)cc21
inactive: [7] | [18] | [19] | [13]
active: [1] 54.9 µM | [2] 43.6 µM | [3] 21.9 µM | [4] 38.9 µM | [17] 24.5 µM | [9] 30.6 µM | [10] 61.1 µM | [11] 30.6 µM | [12] 61.1 µM | [14] 3.06 µM | [16] 24.3 µM

Cc1cccc(C)c1C
inactive: [1] | [2] | [3] | [4] | [17] | [5] | [6] | [7] | [8] | [18] | [19] | [11] | [12] | [13] | [14]
